High-throughput results as filed in PubChem.
TRHR ag = qHTS for Small Molecule Agonists and Allosteric Enhancers of Human TRH Receptor: Primary Screen for Agonists. Thyrotropin-releasing hormone receptor (Homo sapiens), P34981. TRHR cells, calcium flux fluo-8, FDSS agonist mode. activation, % at 2 µM. 0.18% of 360,000 active. AID 493084, 2011; in the data active = activation above about 30%; also: 0% is about no effect
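Steps: seed TRHR cells overnight; add fluo-8 no-wash Ca dye, RT 30 min–1.5 h; record 10 s baseline; pin-transfer compounds; monitor fluorescence 1 cycle/s for the agonist window. Calcium increases flag candidate agonists.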
GLP1R ag = qHTS of GLP-1 Receptor Agonists | Glucagon-like peptide 1 receptor (Homo sapiens), P43220 | HEK293 GLP-1R CRE-luciferase, luminescence, 4-6 h; cells express a hypersensitive GLP-1R form | Potency, µM (highest dose often 45.6 µM), without a hit: at the top dose activation, actives largely listed as activators | 0.007% of 380,000 active | AID 624172, 2012; also: potency is read from the fitted curve at half-maximal effect; % of control where 0% means no effect
Target sequence (P43220 whole entry, looked up): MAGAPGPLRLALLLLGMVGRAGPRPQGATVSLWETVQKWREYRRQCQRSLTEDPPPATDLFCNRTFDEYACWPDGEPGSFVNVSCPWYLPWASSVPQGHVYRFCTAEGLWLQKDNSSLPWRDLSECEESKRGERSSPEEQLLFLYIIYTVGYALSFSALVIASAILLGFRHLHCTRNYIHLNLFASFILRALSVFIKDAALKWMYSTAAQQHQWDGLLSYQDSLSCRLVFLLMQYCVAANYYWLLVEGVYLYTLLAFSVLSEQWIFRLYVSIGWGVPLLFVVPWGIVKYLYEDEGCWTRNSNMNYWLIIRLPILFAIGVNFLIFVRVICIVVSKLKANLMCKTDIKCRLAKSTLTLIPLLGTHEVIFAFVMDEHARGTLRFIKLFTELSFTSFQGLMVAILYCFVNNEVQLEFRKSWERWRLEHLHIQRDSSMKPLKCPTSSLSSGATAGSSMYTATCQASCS
TRHR enhancer = qHTS for Small Molecule Agonists and Allosteric Enhancers of Human TRH Receptor: Primary Screen for Enhancers; Thyrotropin-releasing hormone receptor (Homo sapiens), P34981; TRHR cells, fluo-8 calcium fluorescence, EC20 TRH enhancement; enhancement, % at 2 µM; 0.66% of 360,000 active; AID 493056, 2011; in the data active = enhancement above about 30%; also: 0% is about no effect
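Enhancer read-out: after compound pinning and an initial kinetic agonist-mode read, an EC20 of TRH (10 nM final) was injected and fluo-8 calcium signal (Ex 480/Em 530) followed at 1 s/cycle for 100 cycles in TRHR-expressing cells.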
GLP1R cytotox = qHTS of GLP-1 Receptor Inverse Agonists: Cytotox Screen; 0.13% of 410,000 active; HEK293 cAMP-luciferase reporter cells, luminescence, 24 h; AID 624418, 2012; Potency, µM (series often up to 38.3 µM), for the others: at the highest dose activity change, negative = inhibition, usual class: inhibitors;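 also: loss of luciferase light is scored as toxicity; potency is read from the fitted curve at half-maximal effect; % is scaled to controls: 0 for no effect and ±100 for the full control effect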
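MLSMR compounds, 24 hr on cells at 37 deg C/5% CO2; luminescence after luciferase reagent (12 min RT). Inhibition counted as the undesired cytotoxic outcome.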
GLP-1R inv ag = qHTS of GLP-1 Receptor Inverse Agonists (Inhibition Mode). AID 624417, 2012. Potency, µM (doses to about 38.3 µM), inactives show top-dose activity change, negative = inhibition, most hits filed as inhibitors. 1.6% of 410,000 active. Glucagon-like peptide 1 receptor (Homo sapiens), P43220. HEK293 GLP-1R CRE-luciferase, luminescence, 24 h; GLP-1R form is constitutively active; also: potency is read from the fitted curve at half-maximal effect; % is scaled to controls: 0 for no effect and ±100 for the full control effect; nearly all actives have a fitted effect of over 55% in size
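Luminescence readout: a drop in cAMP-driven luciferase signal flags inverse agonism at a constitutively active GLP-1R stably expressed in HEK293. Compound exposure lasted 24 hr at 37 deg C, 5% CO2.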
PTHR1 ag = qHTS for PTHR1 Agonists: Primary Screen; Parathyroid hormone/parathyroid hormone-related peptide receptor (Homo sapiens), Q03431; HEK293 GP2 PTHR1 cells, GloSensor cAMP luminescence, 1 h; 0.075% of 410,000 active; AID 743266, 2014; Potency, µM (titrated, usually from 115 µM), for inactives: at the top dose activation, actives largely listed as activators; also: potency is read from the fitted curve at half-maximal effect; nearly all actives have a fitted effect of over 55% in size
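HEK-293-derived GP2 cells expressing PTHR1 and a GloSensor cAMP reporter, 3,000/well, plated overnight, given luciferin plus IBMX (each 0.5 mM as added) for 1 h at 37 °C, then compound for 1 h at 37 °C. Luminescence was read after 15 min at room temperature.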
An asterisk follows results filed as active; i = inactive; ? = inconclusive; / = not tested or not shown; [ ] = remark or other dose. This is a sample that favours compounds with a hit; in the whole collection about 2.4% have one here. Unless noted, calls follow the shape of the dose curve; as a rule, active = well fitted curve in the direction sought with a large enough effect; inconclusive = small, poorly fitted or top-dose-only effect, or another doubt; inactive = no such curve, though single readings can be large; an effect the other way counts as inactive or inconclusive.

SMILES	TRHR ag	GLP1R ag	TRHR enhancer	GLP1R cytotox	GLP-1R inv ag	PTHR1 ag
Cc1onc(-c2ccccc2)c1C(=O)OCC(=O)Nc1ccc(Cl)cc1	0	0%	-9	-8%	11µM*	-40%
CNc1ccccc1C(C)(C)c1cc(-c2ccco2)n[nH]1	0	2%	15	1%	7.9µM*	-19%[57.5 µM]
CCN(CC(=O)NCc1ccc(Cl)cc1)C(=O)CSc1ccc(Br)cc1	0	0%	-7	4%	6.3µM*	-42%
CCOC(=O)Nc1ccc2c(c1)C(=NO)c1ccccc1-2	/	6%	/	-39%	?	-9%
COc1ccccc1N1CCN(CCN(C(=O)C2CCCCC2)c2ccccn2)CC1	-1	5%	2	-1%	-20%	-67%
O=C(COc1ccc([N+](=O)[O-])cc1)NCC1(N2CCOCC2)CCCCC1	0	/	-6	-8%	-17%	i
Cc1cc(NC(=O)c2ccc([N+](=O)[O-])cc2Cl)ccc1NC(=O)c1ccco1	0	-1%	-2	-6%	2%	-13%
Cc1[nH]c(-c2ccc(F)cc2)cc1C(=O)N1CCN(c2ccc(Cl)cc2)CC1	0	-4%	-4	-14%	-17%	-29%
O=C(CSc1ccccc1)Nc1ccccc1N1CCOCC1	0	13%	-1	8%	?	-2%
CCCOP(=O)(c1ccc(N(C)C)cc1)C(O)c1ccncc1 (configuration not stated)	1	-5%	1	7%	35%	i
CC(=O)Nc1cccc(-c2ccnc3c2CC(C(=O)Nc2cccc(NS(C)(=O)=O)c2)O3)c1 (configuration not stated)	/	-11%	/	7%	25%	i
c1ccc(Oc2ccc(-c3ccnc4nc(N5CCOCC5)nn34)cc2)cc1	-2	17%	33*	10%	-26%	-47%
Cc1c(C(=O)Nc2cc(F)cc(F)c2)cnn1-c1ccccc1	2	8%	37*	-15%	?	-46%
COc1ccccc1CNCc1cc(Br)ccc1OC	2	2%	-6	-20%	6.3µM*	-2%
O=C1CC(c2ccc(Cl)c([N+](=O)[O-])c2)c2ccc3ccccc3c2N1 (configuration not stated)	-3	-1%	37*	-4%	?	i
CC1CCCCC12NC(=O)N(CC(=O)Nc1ccc3c(c1)OCO3)C2=O (configuration not stated)	/	-2%	/	-19%	3%	-24%
CCOc1ccc(NC(=O)CSc2nc3nc4c(cc3c(=O)n2CC)COC(C)(C)C4)cc1	0	11%	7	-1%	6%	-8%
Cc1cc2c(=O)oc(-c3ccccc3Br)nc2s1	0	-3%	-1	-11%	10%	-45%
Cc1c(Cl)cccc1NS(=O)(=O)c1ccc2[nH]cc(C(=O)NC3CCCC3)c(=O)c2c1	1	/	-4	-22%	?	i
O=C1[C@@H]2Cc3c([nH]c4ccccc34)C(c3ccccc3)N2C(=O)CN1C1CCN(Cc2ccccc2)CC1 (some centres not stated)	-2	0%	10	?	2.2µM*	-8%
O=C(CCCN1C(=O)/C(=C/c2ccccc2)SC1=S)N1CCOCC1	0	3%	-7	?	8.9µM*	-20%
NC(=S)NN=C1CCCCCCCCC1	/	12%	/	4.5µM*	2.8µM*	-24%
Cc1cc(C)n(CCN(C)c2nc3nonc3nc2N2CCCCC2)n1	0	-1%	2	0%[0.307 µM]	1%[0.307 µM]	i
CCN(Cc1nc(-c2ccccc2)no1)C(=O)COc1cccc(OC)c1	0	14%	6	14%	1.8µM*	-15%
COc1ccc(CCNC(=O)CCCc2nnc3n(C)c(=O)c4sccc4n23)cc1OC	2	3%	-2	7%	22%	i
SMILES	TRHR ag	GLP1R ag	TRHR enhancer	GLP1R cytotox	GLP-1R inv ag	PTHR1 ag
CC1CCCC(NC(=O)c2cccc(S(=O)(=O)NCc3ccccc3)c2)C1C (configuration not stated)	0	6%	-2	-22%	11µM*	-39%
CCOC(=O)C1(CCOC)CCN(Cc2ccc(C3CCCCO3)s2)CC1 (configuration not stated)	1	9%	0	3%	?	-23%
Cc1ccc(NC(NC(=O)c2cccs2)C(Cl)(Cl)Cl)cc1C (configuration not stated)	2	-5%	-3	-25%	13µM*	-8%[57.5 µM]
O=[N+]([O-])c1ccc(CNC2CCCc3ccccc32)cc1 (configuration not stated)	-1	23%	-9	25%	?	-14%
OCCN(CCO)c1nc(N2CCCCC2)c2nc(N(CCO)CCO)nc(N3CCCCC3)c2n1	106*	?	13	i	12%	-14%
CC1(C)Cc2nc3sc4c(N(CCO)CCO)ncnc4c3cc2CO1	0	2%	1	-7%	30%	i
O=C(CO/N=C/c1ccccc1)N1c2ccccc2Oc2ccccc21	0	-1%	-12	-11%	8.9µM*	-61%
O=C(CCCN1C(=O)/C(=C/c2ccccc2Cl)SC1=S)N1CCCC1	1	-7%	-8	?	10µM*	-24%
Cn1c(-c2ccccc2)c(/C=N/NC(=O)c2ccc(O)cc2)c2ccccc21	0	12%	2	-20%	7.1µM*	-39%
COc1cc(O)oc1C=Nc1ccccc1	0	-1%	-6	6%	33%	i
Cc1ccc(-c2c(C(=O)N/N=C/c3ccc4c(c3)OCO4)nnn2-c2nonc2N)cc1	0	4%	8	?	10µM*	-8%
COC(=O)c1[nH]c2ccc(C)cc2c1NC(=O)CN1CCCC(C)(C)C1	0	-7%	3	0%	2.2µM*	-12%[57.5 µM]
Cc1cc(N2CCN(C)CC2)nc2ccc(NC(=S)NCCCN3CCc4ccccc4C3)cc12	1	22%	-1	4.5µM*	?	-22%
CCOC(=O)COc1ccc(/C=C2/C(=O)NN(c3ccc(F)cc3)C2=O)cc1OC	0	-2%	38*	0%	?	-35%
